Data on 90 compounds can be found in PubChem BioAssay AID449762 (Southern Research Specialized Biocontainment Screening …, 2010).

Out of some 330,000 compounds screened, about 1,900 (0.58%) were called active. Inconclusive results (about 4%) are left out. Only a sample is shown. Potency and affinity values are given separately. A number with no mark means an inactive call. Rule as the data show it: inconclusive = inhibition above about 70% without an active follow-up result; inactive = below that.

This experiment in a line: M. tuberculosis growth inhibition, HTS (AID 449762).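 Also: bacterial growth assessed after seven days of incubation.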 The settings on record: M. tuberculosis H37Rv growth inhibition, 7H9 media; at 25 µM; active compounds read high.
What is called inhibition is the relative decrease from the control value, in per cent. On to `O=C(COC(=O)c1ccccc1Br)Nc1ccc2[nH]c(=O)[nH]c2c1`, for which the inhibition was -0.67%.
In the case of `Cc1ccc(C)c(-c2csc(NC(=O)C3=COCCO3)n2)c1`, the inhibition is 65%.
Take `CS(=O)(=O)c1ccccc1-c1nnc(NC(=O)C2=COCCO2)o1`: the inhibition was 0.09%.
Then `Cc1c(NS(=O)(=O)c2cccc(C(=O)OCC(=O)N(C)C3CCCCC3)c2)c(=O)n(-c2ccccc2)n1C`, with -13.2%; and `CCCOc1ccc(C(=O)NCc2cccnc2)cc1`, with 1.16%.
Turning to `S=C(NCc1cccnc1)NCc1cccnc1`, the inhibition is -1.16%.
In the case of `CCOc1ccc(C(=O)NC(=S)NCc2cccnc2)cc1` it was -0.27%; in that of `NC(=S)NCc1cccnc1`, -5.18%; in that of `C[C@H](CO)N1C[C@H](C)[C@@H](CN(C)S(=O)(=O)c2cn(C)cn2)Oc2ccc(NC(=O)Nc3ccc4c(c3)OCO4)cc2C1=O`, 3.14%.
For `COc1cccc(C2=NN(C(=O)c3ccc(C)o3)C(O)(C(F)(F)F)C2)c1` (stereo not given), the inhibition was 3.82%.
In the case of `Cc1coc2cc3oc(=O)c(CCC(=O)NCCCN4CCCC4=O)c(C)c3cc12`, the inhibition is -8.05%.
Take `CN(C(=S)Nc1ccc(F)cc1)C1(c2ccccc2Cl)CCCCC1=O` (stereo not given): the inhibition is -2.19%.
As to `O=C(O)COc1ccccc1/C=N/NC(=O)C(O)c1ccccc1` (stereo not given), the inhibition was -3.84%.
Take `c1ccc2c(-c3csc(-c4ccncc4)n3)c[nH]c2c1`: the inhibition is 2.11%.
As for `Brc1ccc(-c2csc(-c3c[nH]c4ccccc34)n2)cc1`, the inhibition was 20.1%.
With `CCCC(C)NC(=O)COC(=O)c1ccc(Cl)c(S(N)(=O)=O)c1` (stereo not given), the inhibition was -0.98%.
On to `N#CCOC(=O)c1c2c(nc3ccccc13)CCC2`, for which the inhibition is 1.84%.
In the case of `C=CCN(CC=C)C(=S)NC(=O)/C=C/c1ccccc1` it was -2.7%; in that of `CN(Cc1ccccc1)C(=S)NC(=O)c1ccc(-c2ccccc2)cc1`, 26.7%.
Then `O=C(/C=C/c1ccc(OC2CSC2)cc1)c1ccc(Cl)cc1`, with 11.9%; and `COCCNC(=O)c1cc2c(-c3ccccc3F)nn(C)c2s1`, with 12.7%.
In the case of `COc1cccc(-c2nn(C)c3sc(C(=O)Nc4ccc5c(c4)OCCO5)cc23)c1` it was 3.01%; in that of `COc1ccc(C2/C(=C(/O)c3ccc(F)cc3)C(=O)C(=O)N2CCCN2CCOCC2)cc1OC` (stereo not given), -2.8%; in that of `Cn1c(C(F)(F)F)nc2c(=O)oc3ccccc3c21`, 66.9%.
Turning to `Cc1nc2c(=O)oc3ccccc3c2n1-c1ccccc1`, the inhibition is -4.41%.
Take `COc1cc(Cl)ccc1NC(=S)N(CCCN1CCOCC1)Cc1cn(C)c2ccccc12`: the inhibition was -4.57%.
With `O=C(Nc1ccc(Oc2ccc3c(c2)C(=O)N(c2ccc(O)cc2)C3=O)cc1)c1cccs1`, the inhibition was 2.92%.
Regarding `CCCNc1nc(C)cc(-c2cc(C(=O)Nc3ccccc3)on2)n1`, the inhibition was 28.1%.
Regarding `COCCNc1nc(-c2cc(C(=O)Nc3ccccc3)on2)cc(C(C)C)n1`, the inhibition was 14.4%.
In the case of `COC(=O)C1CCCCN1C(=O)CCc1nnc(CCc2c[nH]c3ccccc23)o1` (stereo not given) it was 0.08%; in that of `COCCNC(=O)c1ccc(N2CCC3(CC2)OCCO3)c([N+](=O)[O-])c1`, -3.57%.
Then `CCCCNC(=O)c1ccc(N2CCC3(CC2)OCCO3)c([N+](=O)[O-])c1`, with -3.04%.
On to `N#C[C@@H]1[C@@H]2C(=O)N(c3ccc4c(c3)OCCO4)C(=O)[C@@H]2C2c3ccccc3C=CN21` (stereo not given in full), for which the inhibition is -6.97%.
Turning to `CCn1c(SCC(=O)Nc2cc(C(C)(C)C)nn2-c2ccccc2)nnc1-c1cccs1`, the inhibition is -2.18%.
For the compound `COc1cccc(N2CCN(C(=O)CCCCCNc3nc(=S)[nH]c4ccccc34)CC2)c1`, the inhibition was 13.8%.
In the case of `O=C(C1CCC(CNc2nc(=S)[nH]c3ccccc23)CC1)N1CCN(c2ccccn2)CC1` (stereo not given) it was 6.46%; in that of `CCOC(=O)c1ccc(-c2c(-c3ccccc3OC)sc3cc4c(cc23)OCO4)cc1F`, 6.83%; in that of `O=C(Cc1c(F)cccc1Cl)Nc1ccc(S(=O)(=O)N2CCOCC2)cc1`, -7.05%.
Then `CCOC(=O)N1CCN(C(=O)CNC(=O)c2nn(-c3ccc(OC)c(Cl)c3)c(=O)c3ccccc23)CC1`, with 7.01%.
As to `CCOC(=O)CNC(=O)CNC(=O)c1nn(-c2ccc(OC)c(OC)c2)c(=O)c2ccccc12`, the inhibition was 23.4%.
With `O=C(c1ccccc1N(Cc1ccccc1)S(=O)(=O)c1ccccc1)N1CCOCC1`, the inhibition was -3.28%.
In the case of `Cn1c(=O)n(C)c2cc(NC(=O)COc3ccc(F)cc3)ccc21`, the inhibition is -1.78%.
As for `O=C1CCN(CCc2ccccc2)CCN1[C@H](CSc1ccccc1)c1ccccc1`, the inhibition was 21.9%.
With `c1ccc2c(c1)ncn2-c1ncnc2sc3c(c12)CCCC3`, the inhibition was 7.95%.
Then `CC(O)CNc1nc2sc3c(c2c(=O)n1CCc1ccccc1)CCCCC3` (stereo not given), with -3.46%.
Regarding `O=C(COc1ccccc1Cl)Nc1ccc2c(c1)C(=O)NC2=O`, the inhibition was -3.92%.
For `CC1(C)CC(=O)c2cc(OCC(=O)NCc3cccnc3)ccc2O1`, the inhibition was -4.88%.
Regarding `CCOC(=O)COc1ccc2c(c1)C(=O)CC(C)(C)O2`, the inhibition was 54.7%.
In the case of `COc1ccc2c(c1OC)C(=O)N1C2SC(C)(C)[C@H]1C(=O)NC(C)C` (stereo not given in full) it was -6.91%; in that of `COc1ccc(-c2cc3nc[nH]c(=O)c3s2)cc1`, 65.4%; in that of `COc1ccc(-c2cc3nc(C)n(N)c(=O)c3s2)cc1`, -2.06%.
On to `COc1ccc(CC(=O)Nc2nc(C)cs2)cc1OC`, for which the inhibition was 0.84%.
Take `O=C(C1CCC(=O)N(C2CCCCCC2)C1)N1CCN(c2ccccc2Cl)CC1` (stereo not given): the inhibition was 1.52%.
In the case of `Cc1ccccc1N1CCN(C(=O)C2CCC(=O)N(C3CCCC3)C2)CC1` (stereo not given) it was 2.89%; in that of `CN(C)S(=O)(=O)c1ccc(C(=O)/C=C/c2cccnc2)cc1`, 18.5%.
For `Cc1cccc2c1N(CCOc1ccc(C(C)(C)C)cc1)C(=O)C2=O`, the inhibition was 4.9%.
For `Cc1ccc(OCCCN2C(=O)C(=O)c3cccc(C)c32)cc1`, the inhibition was 9.09%.
On to `COc1ccc(N2CCN(C(=O)CCc3nnc4ccc(N5CCOCC5)nn34)CC2)cc1`, for which the inhibition is -1.82%.
`COc1cc(N)c(Cl)cc1C(=O)NC1CN2CCC1CC2` (stereo not given): the inhibition was 4.28%.
Regarding `CCOc1cc(N)c(Cl)cc1C(=O)NCC1CN(Cc2ccc(F)cc2)CCO1` (stereo not given), the inhibition is -1.66%.
Consider `COc1ccc(S(=O)(=O)N2CCOC2CNC(=O)C(=O)NCc2ccco2)cc1` (stereo not given), for which the inhibition was 0.26%.
Then `CCC(C)Nc1nc(Cl)nc(NCCOc2ccccc2)n1` (stereo not given), with 5.37%; and `O=C(CCC(=O)N(CC(=O)NC1CCCCC1)CC1CCCO1)Nc1nccs1` (stereo not given), with -1.08%; and `Cc1c(Cl)cccc1NC(=O)c1cc(-c2ccco2)on1`, with 3.35%.
For `O=C(Nc1cccnc1Cl)c1cc(-c2ccc(Cl)cc2)on1`, the inhibition is 5.26%.
For `O=[N+]([O-])c1ccc(-c2cnc(SCc3ccccc3Cl)[nH]2)cc1`, the inhibition was -2.76%.
In the case of `COc1ccccc1CSc1ncc(-c2ccc([N+](=O)[O-])cc2)[nH]1`, the inhibition is -2.06%.
For the compound `COCC(=O)N1CCC(Oc2cccc(C(=O)NCc3ccccn3)c2)CC1`, the inhibition is -0.85%.
Turning to `O=C(O)CCN1C(=O)C(=C2CCCCCC2)SC1=S`, the inhibition was -3.58%.
For the compound `CCCCN1C(=O)/C(=C2/C=CC=CN2C)SC1=S`, the inhibition is -5.48%.
Take `CCCCn1nc2cc(C(=O)NCc3ccc(OC(F)(F)F)cc3)ccc2c1OC`: the inhibition is 6.36%.
As to `O=C(NN1CCOCC1)C12CC3CC(CC(C3)C1)C2`, the inhibition is -3.63%.
Then `COc1ccc2c3c([nH]c2c1)[C@H]1C[C@H]2[C@H](C[C@@H](O)[C@H](OC)[C@H]2C(=O)O)CN1CC3`, with 1.26%; and `COc1ccc2c3c([nH]c2c1)C1CC2C(CC(O)C(OC)C2C(=O)O)CN1CC3` (stereo not given), with -4.38%; and `C=Cn1nc(C)c2ccccc2c1=O`, with -3.9%.
As to `COC(=O)c1cc(=O)n(Cc2ccc(F)cc2)c(=Nc2ccccc2)s1`, the inhibition is 4.7%.
`COC(=O)c1cc(=O)n(CCc2ccccc2)c(=Nc2ccc(F)cc2)s1`: the inhibition was 4.1%.
Then `COc1cccc(NC(=O)[C@H](CC(C)C)NC(=O)N2CCn3c2nc2ccccc23)c1`, with 11.4%; and `NC(=O)[C@H](Cc1cc2ccccc2s1)NC(=O)[C@@H]1CC2(CC(c3cccc(NC(=O)[C@@H]4CCC(=O)N4)c3)=NO2)CN1C(=O)c1ccccc1` (stereo not given in full), with -4.74%; and `NC(=O)C1CCN(CCCNC2CC(=O)N(Cc3ccc(N4CCCC4=O)cc3)C2=O)CC1` (stereo not given), with -6.69%.
In the case of `Nc1cc(C(=O)OCC(=O)NNC(=O)c2ccccc2)ccc1Cl` it was 35.4%.
Consider `Nc1cc(C(=O)OCC(=O)NNC(=O)c2ccccc2F)ccc1Cl`, for which the inhibition is 25.6%.
As for `CCOc1cc(Cl)c(CNCCCN2CCOCC2)cc1OC`, the inhibition is 5.34%.
Then `CCOC(=O)c1c(C)[nH]c(C(=O)COC(=O)c2cc(C)oc2C)c1C`, with -7.77%.
As for `N#Cc1ccc(-c2ccc3c(c2)OCO3)nc1SCC(=O)OCc1ccccc1`, the inhibition was -7.31%.
With `COc1ccc(-c2ccc(C#N)c(SCC(=O)NCCc3ccccc3)n2)cc1OC`, the inhibition is 8.95%.
For the compound `S=C(NC1CCCCC1)N1CCN(Cc2ccccc2Cl)CC1`, the inhibition was 1.74%.
Consider `COc1ccc2c(COC(=O)CCS(=O)(=O)c3ccccc3)cc(=O)oc2c1`, for which the inhibition is -17.5%.
Regarding `O=c1[nH]c(CSc2ccccn2)nc2ccccc12`, the inhibition was 3.19%.
As to `Cn1c(SCc2nc3ccccc3c(=O)[nH]2)nc2ccccc21`, the inhibition is 1.19%.
